Reference: PubChem BioAssay (NCATS)
Several values for one entry are separate records, joined by “and”; a condition that tells them apart may be missing. Equal values may be shown once. Inconclusive results are not listed. A call without a number means that no potency is given here. Activity calls are given as the source filed them. Unless noted, calls follow the shape of the dose curve; as a rule, active = well fitted curve in the direction sought with a large enough effect; inconclusive = small, poorly fitted or top-dose-only effect, or another doubt; inactive = no such curve, though single readings can be large; an effect the other way counts as inactive or inconclusive.

What was measured:
[1] = molecular target: Cytochrome P450 2C9 (Homo sapiens) (UniProt P11712); assay: Cytochrome P450 family 2 subfamily C member 9 (CYP2C9) small molecule antagonists: luciferase biochemical (cell-free) qHTS assay (AID 1645842; active = well fitted curve in the direction sought with a large enough effect in the repeat runs; an effect the other way counts as inactive or inconclusive; also: nearly all actives have a fitted effect of over 55% in size; also: potency is read from the fitted curve at half-maximal effect)
Chain of Cytochrome P450 2C9 (Homo sapiens) (P11712 whole entry, looked up): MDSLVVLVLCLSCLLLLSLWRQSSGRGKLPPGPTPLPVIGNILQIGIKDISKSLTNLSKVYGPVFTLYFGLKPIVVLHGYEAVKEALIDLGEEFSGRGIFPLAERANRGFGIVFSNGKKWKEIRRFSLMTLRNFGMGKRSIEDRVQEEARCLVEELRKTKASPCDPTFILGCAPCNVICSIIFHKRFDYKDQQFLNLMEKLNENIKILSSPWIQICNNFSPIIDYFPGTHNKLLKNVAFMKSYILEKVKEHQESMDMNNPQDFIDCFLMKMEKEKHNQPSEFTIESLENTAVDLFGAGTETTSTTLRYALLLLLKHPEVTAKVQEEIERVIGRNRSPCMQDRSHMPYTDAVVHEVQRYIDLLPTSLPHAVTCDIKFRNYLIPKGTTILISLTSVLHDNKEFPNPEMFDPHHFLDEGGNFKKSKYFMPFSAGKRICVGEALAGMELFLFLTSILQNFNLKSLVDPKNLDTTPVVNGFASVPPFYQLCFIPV
How it was run: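 Luminescence, after 20 min with luciferin detection reagent, reflected CYP2C9 turnover during a 1 h NADPH-driven reaction at 37C. Enzyme-substrate mix contained 0.4% bovine serum albumin and was preincubated with compound 10 min at room temperature.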

[2] = Primary qHTS for inhibitors of nuclear receptor binding SET domain protein 2 (NSD2) in an isogenic RCH-ACV NSD2 p.E1099K mutant (9B) (AID 1645876); also: nearly all actives have a fitted effect of over 70% in size; also: potency is read from the fitted curve at half-maximal effect
[3] = Primary qHTS for inhibitors of nuclear receptor binding SET domain protein 2 (NSD2) in an RCH-ACV wild type WT cells (2C) (AID 1645877); also: nearly all actives have a fitted effect of over 70% in size; also: potency is read from the fitted curve at half-maximal effect
[4] = molecular target: Glutathione peroxidase 1 (Homo sapiens) (UniProt P07203); assay: Primary qHTS Assay for Inhibitors of Recombinant Selenoprotein Glutathione Peroxidase 1 (GPX1) (AID 1845191); also: nearly all actives have a fitted effect of over 65% in size; also: potency is read from the fitted curve at half-maximal effect
Chain of Glutathione peroxidase 1 (Homo sapiens) (P07203 whole entry, looked up): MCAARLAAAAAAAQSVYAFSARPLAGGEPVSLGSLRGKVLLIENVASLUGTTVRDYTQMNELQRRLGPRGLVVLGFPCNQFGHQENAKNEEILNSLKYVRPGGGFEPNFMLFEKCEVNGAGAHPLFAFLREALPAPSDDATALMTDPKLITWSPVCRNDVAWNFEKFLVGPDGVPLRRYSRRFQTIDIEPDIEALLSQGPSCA
How it was run: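 10 nM GPX1 + cpd, 30 min RT; start w/ 1 mM GSH, 0.5 mM cumene hydroperoxide, 0.5 mM NADPH, 100 nM GR, 0.01% BSA; buffer 50 mM Tris-HCl pH 7.5, 2 mM EDTA, 150 mM NaCl; Fl 340/450, 0 & 15 min.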

[5] = molecular target: Phospholipid hydroperoxide glutathione peroxidase GPX4 (Homo sapiens) (UniProt P36969); assay: Primary qHTS Assay for Inhibitors of Recombinant Selenoprotein Glutathione Peroxidase 4 (GPX4) (AID 1845192); also: nearly all actives have a fitted effect of over 65% in size
Chain of Phospholipid hydroperoxide glutathione peroxidase GPX4 (Homo sapiens) (P36969 whole entry, looked up): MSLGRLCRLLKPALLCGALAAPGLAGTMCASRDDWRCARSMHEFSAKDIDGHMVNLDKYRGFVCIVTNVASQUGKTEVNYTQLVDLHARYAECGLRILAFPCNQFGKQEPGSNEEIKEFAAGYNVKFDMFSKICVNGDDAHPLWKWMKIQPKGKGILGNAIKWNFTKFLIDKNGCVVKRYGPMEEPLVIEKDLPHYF
How it was run: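 NADPH consumption, followed by fluorescence at 340/450 nm between 0 and 15 min, reports GPX4 activity via coupled glutathione reductase (100 nM). Enzyme 200 nM was pre-exposed to compound 30 min; 0.5 mM cumene hydroperoxide and 1 mM GSH served as substrates.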

[6] = molecular target: Luciferin 4-monooxygenase (Photinus pyralis) (UniProt P08659); assay: Primary firefly luciferase (FLuc) qHTS assay for identification of artifact compounds. (AID 1845220); also: nearly all actives have a fitted effect of over 60% in size
How it was run: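 Cell-free, 1536-well qHTS. Buffer pH 7.6 with 0.01% Tween-20 and 0.05% BSA; 10 uM D-luciferin, 10 uM ATP; 10 nM P. pyralis luciferase; luminescence after 5 min.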

[7] = Primary fluorescence-based thiol-reactive (MSTI) qHTS assay for identification of artifact compounds. (AID 1845221); also: nearly all actives have a fitted effect of over 65% in size; also: potency is read from the fitted curve at half-maximal effect
How it was run: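 One-hour, room-temperature, dark incubation of compound with 4 uM MSTI in PBS (pH 7.4, 2% DMSO) precedes a fluorescence read at 525 nm excitation, 598 nm emission; Hill-equation fitting yields concentration-response values.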

[8] = molecular target: Cytochrome P450 3A4 (Homo sapiens) (UniProt P08684); assay: Cytochrome P450 family 3 subfamily A member 4 (CYP3A4) small molecule antagonists: luciferase qHTS assay (AID 1645841; active = well fitted curve in the direction sought with a large enough effect in the repeat runs; an effect the other way counts as inactive or inconclusive; also: potency is read from the fitted curve at half-maximal effect; nearly all actives have a fitted effect of over 45% in size)
Chain of Cytochrome P450 3A4 (Homo sapiens) (P08684 whole entry, looked up): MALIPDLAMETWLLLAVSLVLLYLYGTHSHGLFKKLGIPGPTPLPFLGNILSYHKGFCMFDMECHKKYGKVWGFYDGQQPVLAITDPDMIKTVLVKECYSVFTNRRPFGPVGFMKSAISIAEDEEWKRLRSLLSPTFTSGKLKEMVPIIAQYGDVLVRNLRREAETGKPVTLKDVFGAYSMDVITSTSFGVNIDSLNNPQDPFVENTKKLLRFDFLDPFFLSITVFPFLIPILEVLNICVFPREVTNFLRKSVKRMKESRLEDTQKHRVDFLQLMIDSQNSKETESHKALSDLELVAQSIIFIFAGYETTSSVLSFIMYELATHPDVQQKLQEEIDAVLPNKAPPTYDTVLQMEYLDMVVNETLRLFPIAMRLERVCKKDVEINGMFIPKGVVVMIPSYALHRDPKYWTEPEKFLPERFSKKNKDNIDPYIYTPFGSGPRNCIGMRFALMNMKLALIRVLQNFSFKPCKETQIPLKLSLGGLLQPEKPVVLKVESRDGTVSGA
How it was run: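 Luminescent CYP3A4 activity readout: compounds plus enzyme-substrate mix 10 min at room temperature, reaction started with NADPH regenerating system for 1 h, stopped with detection reagent, read after 20 min. Ketoconazole served as control.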

[9] = NCATS anti-infectives library activity on HEK293 viability as a counter-qHTS vs the C. elegans viability qHTS (AID 1745854);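 also: HEK293 cells exposed to compounds for 24 hr before the viability read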
How it was run: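 HEK293 cells (1,500/well) exposed 24 hr at 37C to 1:5 titrations, up to 41.7 uM final; counter-screen to a C. elegans viability qHTS. Viability by CellTiter-Glo luminescence after 10 min at room temperature; digitonin as control.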

[10] = NCATS anti-infectives library activity on the primary C. elegans qHTS viability assay (AID 1745855; calls by dose curve)
How it was run: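 Viability read-out is GFP fluorescence of PE254-GFP-FLuc C. elegans, measured by laser cytometry (488 nm) at day 0, 3 and 7. Ten L1 worms per well were incubated 7 days at 21 °C with compounds and bacterial capsules in S medium.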

[11] = molecular target: Catechol O-methyltransferase (Homo sapiens) (UniProt P21964); assay: Confirmatory Screen for Target Class Profiling of Small Molecule Inhibitors of Methyltransferases (AID 1745852; calls by dose curve); conditions: MTase-Glo luminescence, SAH detection, recombinant enzyme; measured here: COMT max response; stronger effect = lower value
Chain of Catechol O-methyltransferase (Homo sapiens) (P21964 whole entry, looked up): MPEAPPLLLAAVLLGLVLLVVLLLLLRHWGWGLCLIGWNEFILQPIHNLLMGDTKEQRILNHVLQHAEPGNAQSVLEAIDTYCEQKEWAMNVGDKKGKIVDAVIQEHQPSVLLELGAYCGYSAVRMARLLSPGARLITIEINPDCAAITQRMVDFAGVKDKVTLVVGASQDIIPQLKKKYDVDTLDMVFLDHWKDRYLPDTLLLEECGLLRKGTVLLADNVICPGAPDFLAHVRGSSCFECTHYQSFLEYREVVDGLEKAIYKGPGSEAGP

[12] = molecular target: Guanidinoacetate N-methyltransferase (Homo sapiens) (UniProt Q14353); assay: as above; conditions: activity change, negative = inhibition: at 57.3 µM (top of the series)
[13] = molecular target: Nicotinamide N-methyltransferase (Homo sapiens) (UniProt P40261); assay: as above; conditions: MTase-Glo luminescence, SAH detection, recombinant enzyme; measured here: NNMT max response; stronger effect = lower value
Chain of Nicotinamide N-methyltransferase (Homo sapiens) (P40261 whole entry, looked up): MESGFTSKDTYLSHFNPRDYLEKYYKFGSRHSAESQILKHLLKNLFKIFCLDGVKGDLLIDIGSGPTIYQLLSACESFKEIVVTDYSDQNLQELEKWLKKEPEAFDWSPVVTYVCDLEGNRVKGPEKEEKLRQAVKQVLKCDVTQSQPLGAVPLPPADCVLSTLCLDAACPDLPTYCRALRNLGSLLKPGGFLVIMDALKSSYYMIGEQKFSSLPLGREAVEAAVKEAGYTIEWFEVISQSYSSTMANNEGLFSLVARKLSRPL

[14] = molecular target: Phenylethanolamine N-methyltransferase (Homo sapiens) (UniProt P11086); assay: as above; conditions: MTase-Glo luminescence, SAH detection, recombinant enzyme; measured here: PNMT max response; stronger effect = lower value
Chain of Phenylethanolamine N-methyltransferase (Homo sapiens) (P11086 whole entry, looked up): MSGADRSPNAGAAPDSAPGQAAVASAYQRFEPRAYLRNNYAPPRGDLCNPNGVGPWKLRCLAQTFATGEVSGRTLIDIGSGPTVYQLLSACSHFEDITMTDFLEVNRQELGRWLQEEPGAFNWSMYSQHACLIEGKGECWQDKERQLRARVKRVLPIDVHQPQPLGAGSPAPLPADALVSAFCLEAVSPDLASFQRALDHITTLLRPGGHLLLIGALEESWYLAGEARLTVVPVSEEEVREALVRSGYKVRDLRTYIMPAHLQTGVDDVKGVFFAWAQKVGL

SMILES: CN(C)CC(=O)N1CCC(c2ccc(NC(=O)c3ncc(C#N)[nH]3)c(C3=CCCCC3)c2)CC1
- Potency [1]: inactive
- Potency [2]: 5.8 µM (active) and 11.8 µM (active)
- Potency [3]: 10.3 µM (active) and 9.34 µM (active)
- Potency [4]: inactive
- Potency [5]: inactive
- Potency [6]: inactive
- Potency [7]: inactive

SMILES: Cc1ncc(-c2ccnc(Nc3ccc(S(C)(=O)=O)cc3)n2)n1C(C)C
- Potency [1]: 3.79 µM (active)
- Potency [2]: 1.45 µM (active) and 742 nM (active)
- Potency [3]: 916 nM (active) and 525 nM (active)
- Potency [4]: inactive
- Potency [5]: inactive
- Potency [6]: inactive
- Potency [7]: inactive

SMILES: COC[C@H](NC(=O)c1cnc(C)s1)C(=O)N[C@@H](COC)C(=O)N[C@@H](Cc1ccccc1)C(=O)[C@@]1(C)CO1
- Potency [8]: 10.7 µM (active)
- Potency [1]: inactive
- Potency [2]: 0.132 µM (active)
- Potency [4]: inactive
- Potency [5]: inactive

SMILES: C=CC(=O)Nc1ccc2ncnc(Nc3ccc(OCc4cccc(F)c4)c(Cl)c3)c2c1
- Potency [1]: 3.38 µM (active)
- Potency [2]: 7.28 µM (active) and 5.9 µM (active)
- Potency [3]: 8.17 µM (active) and 4.68 µM (active)
- Potency [4]: inactive
- Potency [5]: inactive
- Potency [6]: inactive
- Potency [7]: inactive

SMILES: FC(F)(F)c1ccc(Nc2nc3ccc(Oc4ccnc(-c5ncc(C(F)(F)F)[nH]5)c4)cc3[nH]2)cc1
- Potency [1]: 23.9 µM (active)
- Potency [2]: 14.8 µM (active)
- Potency [3]: 23.5 µM (active)
- Potency [4]: inactive
- Potency [5]: inactive
- Potency [6]: inactive
- Potency [7]: inactive

SMILES: CC(C)Oc1ccc(C(=O)N[C@H](CNC(=O)CN(C)C)Cc2ccc(-c3cn4cccc([C@H](C)O)c4n3)cc2)cc1Cl
- Potency [1]: 10.7 µM (active)
- Potency [2]: 0.059 µM (active)
- Potency [3]: 0.059 µM (active)
- Potency [4]: inactive

SMILES: CCCCOc1ccc(C(=O)Nc2ccc(F)cc2F)cc1
- Potency [1]: 7.56 µM (active)
- Potency [2]: inactive
- Potency [3]: inactive
- Potency [4]: inactive
- Potency [5]: inactive
- Potency [6]: inactive
- Potency [7]: inactive

SMILES: COc1ccc(S(=O)(=O)Nc2cccnc2Nc2ccc(O)cc2)cc1
- Potency [1]: 8.49 µM (active)
- Potency [2]: 9.34 µM (active)
- Potency [3]: 9.34 µM (active)
- Potency [6]: inactive
- Potency [7]: 4.23 µM (active)

SMILES: CC(O)(C#Cc1ccc2c(c1)N(c1nc(N)ncc1Cl)CC2)c1nccs1 (stereo not drawn)
- Potency [1]: 1.07 µM (active)
- Potency [2]: 13.2 µM (active)
- Potency [3]: 13.2 µM (active)
- Potency [4]: inactive
- Potency [5]: inactive
- Potency [6]: inactive
- Potency [7]: inactive

SMILES: C#CCC(Cc1cnc2nc(N)nc(N)c2n1)c1ccc(C(=O)N[C@@H](CCC(=O)O)C(=O)O)cc1 (stereo partly drawn)
- Potency [1]: inactive
- Potency [2]: 0.0047 µM (active)
- Potency [4]: inactive

SMILES: CCCCC(=O)O[C@]1(C(=O)CO)[C@@H](C)C[C@H]2[C@@H]3CCC4=CC(=O)C=C[C@]4(C)[C@@]3(F)[C@@H](O)C[C@@]21C
- Potency [1]: 15.5 µM (active)
- Potency [2]: inactive
- Potency [3]: 8.4 nM (active) and 33.2 nM (active)
- Potency [4]: inactive
- Potency [5]: inactive

SMILES: Cc1noc(-c2ccc(CSCCC(=O)O)cc2)c1NC(=O)OC(C)c1ccccc1Cl (stereo not drawn)
- Potency [1]: 12 µM (active)
- Potency [2]: inactive
- Potency [4]: inactive

SMILES: CC1=C(C(=O)Nc2cc3cn[nH]c3cc2F)C(c2ccc(Cl)cc2F)N=C(c2ccnc(Cl)c2)N1 (stereo not drawn)
- Potency [1]: 3.79 µM (active)
- Potency [2]: 5.78 µM (active) and 9.34 µM (active)
- Potency [3]: 2.58 µM (active) and 4.17 µM (active)
- Potency [4]: inactive
- Potency [5]: inactive
- Potency [6]: inactive
- Potency [7]: inactive

SMILES: COc1cc(C)c(C=CC(C)=CC=CC(C)=CC(=O)O)c(C)c1C
- Potency [1]: 23.9 µM (active)

SMILES: C[C@@H](NCc1cc2ccccc2[nH]1)c1cccc2ccccc12
- Potency [1]: 10.7 µM (active)
- Potency [2]: 16.6 µM (active)
- Potency [3]: 14.8 µM (active)
- Potency [4]: inactive
- Potency [5]: inactive

SMILES: Cc1cc(O)c2c(c1)C(=O)c1cccc(O)c1C2=O
- Potency [1]: inactive
- Potency [2]: inactive
- Potency [3]: inactive
- Potency [9]: inactive
- Potency [10]: inactive
- Potency [4]: 8.17 µM (active)
- Potency [5]: inactive

SMILES: Cc1cn([C@@H]2O[C@H](CO)[C@@H](O)[C@H]2F)c(=O)[nH]c1=O
- Potency [1]: inactive
- Potency [2]: inactive
- Potency [3]: inactive

SMILES: NC1=N[C@H]2[C@H](CS[C@H]2CCCCC(=O)O)N1
- Potency [1]: inactive
- Potency [2]: inactive
- Potency [4]: inactive

SMILES: N#Cc1c(C2CCNCC2)cc(-c2c(O)cccc2OCC2CC2)nc1N
- Potency [1]: 8.49 µM (active)
- Potency [2]: 11.8 µM (active)
- Potency [3]: 9.34 µM (active)
- activity [11]: -9.7%
- activity change, negative = inhibition [12]: 0.393%
- activity [13]: -55.9%
- activity [14]: -6.86%
- Potency [4]: inactive
- Potency [6]: inactive
- Potency [7]: inactive

SMILES: Cc1coc2c1C(=O)C(=O)c1c-2ccc2c(C)cccc12
- Potency [1]: 9.52 µM (active)
- Potency [2]: inactive
- Potency [3]: inactive
- Potency [4]: inactive
- Potency [5]: inactive
- Potency [6]: inactive
- Potency [7]: 3.36 µM (active)

SMILES: Cc1cnc(Nc2ccc(N3CCN(C)CC3)cc2)nc1Nc1cccc(S(=O)(=O)NC(C)(C)C)c1
- Potency [1]: inactive
- Potency [2]: 1.66 µM (active)
- Potency [3]: 1.86 µM (active)
- activity [11]: 8.73%
- activity change, negative = inhibition [12]: -1.34%
- activity [13]: -15.4%
- activity [14]: 0.463%
- Potency [4]: inactive
- Potency [5]: inactive

SMILES: FC(F)c1nc2ccccc2n1-c1nc(N2CCOCC2)nc(N2CCOCC2)n1
- Potency [1]: 1.69 µM (active)
- Potency [2]: 57.8 nM (active) and 41.7 nM (active)
- Potency [3]: 72.8 nM (active) and 105 nM (active)
- Potency [4]: inactive
- Potency [5]: inactive
- Potency [6]: inactive
- Potency [7]: inactive

SMILES: Oc1cc(-c2nc(-c3ccccc3)[nH]c2-c2ccncc2)ccc1Cl
- Potency [1]: 1.69 µM (active)
- Potency [2]: 11.8 µM (active) and 18.3 µM (active)
- Potency [3]: 13.2 µM (active) and 16.4 µM (active)
- Potency [4]: inactive
- Potency [5]: inactive
- Potency [6]: inactive
- Potency [7]: inactive
